# Experimental data: PubChem BioAssay
# Test: mitochondrial membrane potential change in A549 cells, profiling panel, cell-based, JC-1 fluorescence, basal, 24 h, 100 nL (AID 1138);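 note: A549 lung adenocarcinoma cells under basal conditions with no added stimulus; test concentration not given here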
# Conditions: higher = more signal
row,Structure (SMILES),z-score
1,COC(=O)[C@@]1(Cc2ccc(OC)cc2)[C@H]2c3cc(C(=O)N4CCCC4)n(Cc4nc5ccccc5[nH]4)c3C[C@H]2CN1C(=O)c1ccccc1,1.92
2,COc1ccc(NC(=O)O[C@H]2[C@H](OC(=O)c3cc4ccccc4[nH]3)[C@@H](OC(=O)c3cc4ccccc4[nH]3)[C@@H](OC)O[C@@H]2CO)cc1,0.816
3,C=C(CCCC)C(=O)CC[C@@H](OC(C)=O)c1ccc(CO)o1,-0.683
4,O=C1[C@H]2C=C(I)[C@H](C[C@@H]2OCCCCO)[C@@]12CO2,-0.106
5,COCCCNC(=O)[C@@]1(Cc2ccccc2)N=C(c2ccc(OCCCO)cc2)O[C@H]1c1ccccc1CN=[N+]=[N-],1.99
6,CN(C)CCCCCCNC(=O)[C@@H]1C[C@@H]2C(=O)N3CCC[C@H]3C(=O)N2[C@@H]1c1ccc(O)cc1,0.334
7,COc1ccc([C@H]2C[C@H]3C(Br)=C[C@@]2(CO)C(=O)[C@]32CO2)cc1,-0.592
8,C=CCNC(=O)[C@@H]1[C@H]2C(=O)O[C@H](c3ccccc3)[C@H](c3ccccc3)N2[C@H](c2ccc(OCCO)cc2)[C@@]12C(=O)N(C(=O)OCCOC)c1ccc(C#CCNC(N)=O)cc12,-0.746
9,CS(=O)(=O)CCOC(=O)C1=CC(CCCO)=CC(c2ccc(CN3CCCC3)cc2)N(Cc2cccc(OC(F)(F)F)c2)C=C1C(=O)OCCS(C)(=O)=O (stereo unspecified),3.17
10,COCCOC(=O)N1C(=O)[C@@]2(c3cc(C#CC4(O)CCCCCC4)ccc31)[C@H](C(=O)Nc1nc3ccccc3s1)[C@H]1C(=O)O[C@H](c3ccccc3)[C@H](c3ccccc3)N1[C@@H]2c1ccc(OCCO)cc1,-2.51
11,[N-]=[N+]=Nc1ccccc1C[C@]1(C(=O)NCC(O)CO)N=C(c2ccc(OCCCO)cc2)O[C@H]1c1ccccc1 (stereo partly specified),0.0609
12,[N-]=[N+]=NCc1ccccc1C[C@@]1(C(=O)NCC(O)CO)N=C(c2ccc(OCCCO)cc2)O[C@@H]1c1ccccc1 (stereo partly specified),0.663
13,C=CCN1C(=O)[C@]2(O[C@H](CCO)[C@@H]([Si](C)(C)c3ccc(OC)cc3)[C@@H]2C)c2cc(N(C=O)c3ccccc3)ccc21,-1.08
14,Cc1ccc(S(=O)(=O)N2C[C@@H](C(=O)O)[C@H](Sc3ccccc3)C[C@H]2c2ccccc2)cc1,-0.0335
15,COC(=O)[C@]1(Cc2ccccc2)N=C(c2ccc(OCCCO)cc2)O[C@@H]1c1ccccc1N=[N+]=[N-],-1.24
16,C=CC[C@]1(C(N)=O)N=C(c2ccc(OCCCO)cc2)O[C@H]1c1ccccc1,-0.852
17,[N-]=[N+]=Nc1ccccc1[C@H]1OC(c2ccc(OCCCO)cc2)=N[C@@]1(Cc1ccccc1)C(=O)N1CCOCC1,-0.254
18,O=C1NC(=O)C2C1C=CC(C(O)c1ccc(-c3ccccc3)s1)N2Nc1ccc(Cl)cc1Cl (stereo unspecified),-0.536

row,Structure (SMILES),z-score
1,NCCCCCNC(=O)[C@H]1C[C@H]2C(=O)N3CCC[C@H]3C(=O)N2[C@H]1c1ccc(O)cc1,-0.373
2,CC(=O)n1cc(C(O)C2C=CC3C(=O)NC(=O)C3N2Nc2ccccn2)c2ccccc21 (stereo unspecified),0.471
3,CO[C@H]1O[C@H](CO)[C@@H](OC(=O)Nc2cccc(F)c2)[C@H](OC(=O)Nc2ccccc2)[C@H]1OC(=O)Nc1ccccc1,-1.18
4,CO[C@H]1O[C@H](CO)[C@@H](OC(=O)Nc2ccccc2-c2ccccc2)[C@H](OC(=O)Nc2ccccc2-c2ccccc2)[C@@H]1OC(=O)Nc1ccccc1-c1ccccc1,-0.00054
5,O=C(NCc1ccccc1)[C@@H]1c2ccccc2C(=O)N(C2Cc3ccccc3C2)[C@H]1c1ccc(CO)cc1,0.353
6,O=C1C2C=CC(C(O)c3ccc(-c4ccccc4)s3)N(Nc3ccccc3)C2C(=O)N1c1ccccc1 (stereo unspecified),0.267
7,Cc1c(NC(=O)/C(C#N)=C/c2cccc([N+](=O)[O-])c2)c(=O)n(-c2ccccc2)n1C,0.365
8,O=C1C2C=CC(C(O)c3c(F)cccc3Cl)N(Nc3ccccc3F)C2C(=O)N1c1ccccc1 (stereo unspecified),0.353
9,NCCCCCCNC(=O)[C@H]1C[C@H]2C(=O)N[C@@H](Cc3ccccc3)C(=O)N2[C@H]1c1cccc(OCCO)c1,0.481
10,CN(C)CCCC[C@@H]1NC(=O)[C@H]2C[C@@H](C(=O)NCCCCCN)[C@@H](c3cccc(OCCO)c3)N2C1=O,0.129
11,O=C(NCCN1CCOCC1)[C@@H]1c2ccccc2C(=O)N(Cc2cc(C(F)(F)F)cc(C(F)(F)F)c2)[C@H]1c1ccc(CO)cc1,2.57
12,COc1ccc([Si](C)(C)[C@@H]2[C@@H](CC(=O)N3Cc4ccccc4C[C@H]3CO)O[C@]3(C(=O)N(Cc4cccc(N5CCC5=O)c4)c4ccccc43)[C@H]2C)cc1,-0.256
13,CN1C(=O)C2C=CC(C(O)c3c(F)cccc3Cl)N(NC(=O)OC(C)(C)C)C2C1=O (stereo unspecified),0.584
14,O=C1OCCC/C=C\[C@H]2OC34C=CCN(c5ccc6ccccc6c5)C(=O)[C@H]3N(CCCCCO)C(=O)[C@@H]4C12 (stereo partly specified),-0.168
15,COc1ccc([Si](C)(C)[C@H]2[C@H](CC(=O)N3CCC[C@H]3CO)O[C@@]3(C(=O)N(Cc4cccc(N5CCOC5=O)c4)c4ccccc43)[C@@H]2C)cc1,1.1
16,COCC(=C=CC[C@H](O)c1cccc(OCCO)c1)CCO,-0.0195
17,C=CCC(OC(C)=O)[C@@H]1[C@@H](N(Cc2ccc(-c3cccc(C(F)(F)F)c3)o2)C(=O)c2cccc3ccccc23)c2cc(OCCCO)ccc2N1C(=O)Cc1ccc2ccccc2c1 (stereo partly specified),-0.65
18,COCCOC(=O)N1C(=O)[C@@]2(c3ccccc31)[C@H](C(=O)N1CCCCCCC1)[C@H]1C(=O)O[C@H](c3ccccc3)[C@H](c3ccccc3)N1[C@@H]2c1ccc(OCCO)cc1,-1.35
